SW480 rerep: A quantitative high throughput screen for small molecules that induce DNA re-replication in SW480 colon adenocarcinoma cells; Potency, µM (series often up to 46.1 µM), actives largely listed as activators; AID 624297, 2012; hit rate 1.8% among 340,000; SW480 DNA re-replication, Hoechst DNA content imaging, 48 h; further: nearly all actives have a fitted effect of over 55% in size
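Image-based read-out: total Hoechst fluorescence of nuclei (405 nm excitation, 500-530 nm emission), with hits raising the fraction of high-intensity nuclei. SW480 colon cells incubated 48 hr with compounds at 37 C.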
RORgamma inh: qHTS for inhibitors of ROR gamma transcriptional activity; AID 2551, 2010; Nuclear receptor ROR-gamma (Mus musculus), P51450; Potency, µM (titrated, usually from 53.6 µM), actives largely listed as inhibitors; Drosophila S2 Gal4-RORgamma UAS-luciferase reporter, 20 h; hit rate 5.4% among 310,000; further: nearly all actives have a fitted effect of over 60% in size
Target sequence (P51450 whole entry, looked up, the tested form may be a part): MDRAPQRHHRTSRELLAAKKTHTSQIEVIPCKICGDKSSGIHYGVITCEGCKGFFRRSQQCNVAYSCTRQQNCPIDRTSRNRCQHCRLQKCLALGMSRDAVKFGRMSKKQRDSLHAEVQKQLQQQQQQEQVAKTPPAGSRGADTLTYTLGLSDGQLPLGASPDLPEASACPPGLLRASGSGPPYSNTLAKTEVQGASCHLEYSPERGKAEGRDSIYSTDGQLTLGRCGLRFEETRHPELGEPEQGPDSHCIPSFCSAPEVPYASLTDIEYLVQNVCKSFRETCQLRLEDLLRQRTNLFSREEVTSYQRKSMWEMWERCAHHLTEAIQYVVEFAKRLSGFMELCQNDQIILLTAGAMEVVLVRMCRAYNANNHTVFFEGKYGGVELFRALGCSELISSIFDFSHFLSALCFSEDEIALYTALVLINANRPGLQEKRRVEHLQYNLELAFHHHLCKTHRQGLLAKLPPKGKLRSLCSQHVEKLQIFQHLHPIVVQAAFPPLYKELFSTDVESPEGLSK
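In this cell-based reporter format, copper sulfate (700 uM final) drives Gal4–ROR gamma fusion expression from a metallothionein promoter in Drosophila Schneider cells; compounds preincubated 1 hr, reporter read after 20 hr at ambient temperature.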
ELG1 DNA repair: qHTS screen for small molecules that inhibit ELG1-dependent DNA repair in human embryonic kidney (HEK293T) cells expressing luciferase-tagged ELG1 | HEK293T ELG1-luciferase reporter, luminescence, 16 h; DNA damage induced by 5-fluorouridine | Potency, µM (top dose mostly 46.1 µM), actives largely listed as inhibitors | hit rate 2.3% among 330,000 | AID 504467, 2011; further: nearly all actives have a fitted effect of over 55% in size
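Reporter activity after DNA damage by 5-fluorouridine is monitored. Compound-treated cells incubate 16 hr at 37 °C, then ONE-Glo is added for 30 min before luminescence reading.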
MCF10A rereplic: A quantitative high throughput screen for small molecules that induce DNA re-replication in MCF 10a normal breast cells; MCF 10A DNA re-replication, Hoechst nuclear intensity, 48 h; Potency, µM (doses to about 46.1 µM), actives largely listed as activators; hit rate 2.9% among 350,000; AID 624296, 2012; further: nearly all actives have a fitted effect of over 50% in size
VP16 counter: VP16 counterscreen qHTS for inhibitors of ROR gamma transcriptional activity; Drosophila S2 Gal4-VP16 UAS-luciferase, luminescence, 20 h; Potency, µM (highest dose often 53.6 µM), actives largely listed as inhibitors; hit rate 3.5% among 310,000; AID 2546, 2010;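 further: Gal4-VP16 expression switched on by copper sulfate through the metallothionein promoter; nearly all actives have a fitted effect of over 50% in size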
Each line names hits and unclear results; the compound was inactive in the other large screens; ! = a repeat was not active. Only some compounds are listed: those with a hit (about 10% of all), similar ones and a draw of the others. The call rests on the fitted dose curve; in most records, active means well fitted curve in the direction sought with a large enough effect; inconclusive means small, poorly fitted or top-dose-only effect, or another doubt; inactive means no such curve, though single readings can be large; an effect the other way counts as inactive or inconclusive.

CCOC(=O)c1ccc(N2CC(O)=C(c3nc4ccccc4c(=O)[nH]3)C2=N)cc1	MCF10A rereplic 21µM
COc1ccc(Cl)cc1NC(=O)C(C)N(C)Cc1ccc(C(F)(F)F)cc1 (stereo unspecified)	MCF10A rereplic inconclusive, VP16 counter inconclusive
Cc1ccsc1C(=O)Nc1cccc(-n2cnnn2)c1	none
COc1ccc(NC(=O)C2CCCN(S(=O)(=O)c3ccc(Cl)cc3)C2)cc1OC (stereo unspecified)	ELG1 DNA repair inconclusive
CCOC(=O)CCN1C(=O)[C@H]2[C@H]3[C@H](O)[C@H](O)C/C(=N/OCC(C)C)[C@@H]3CC[C@@H]2C1=O	none (no result: SW480 rerep, ELG1 DNA repair, MCF10A rereplic)
CC1=NN(C(=O)c2ccncc2)C(=O)C1N=Nc1ccc2ccccc2c1 (stereo unspecified)	none (no result: RORgamma inh, ELG1 DNA repair, VP16 counter)
COc1ccc(CN2CCNC(=O)C2CC(=O)NCCSc2nccn2C)c(OC)c1 (stereo unspecified)	MCF10A rereplic inconclusive
O=C(O)[C@H](Cc1ccccc1)NC(=O)N1CCOCC1	RORgamma inh 5.01µM
CC(=O)N1CCC2(CC1)CN(c1ccncc1)C2	none (no result: SW480 rerep, ELG1 DNA repair, MCF10A rereplic)
O=C(OCc1ccccc1)N1CCOCCOCCN(C(=O)OCc2ccccc2)CCOCCOCC1	ELG1 DNA repair 10µM
Cc1csc(C(C#N)C(=O)c2ccc(S(=O)(=O)N3CCCC3)cc2)n1 (stereo unspecified)	none
CC1CC(C)CN(CCCNC(=O)C2CCN(c3nnc(-n4cccc4)s3)CC2)C1 (stereo unspecified)	ELG1 DNA repair inconclusive
O=C(O)c1ccc(Nc2nc(-c3cc4ccccc4oc3=O)cs2)cc1O	SW480 rerep inconclusive, ELG1 DNA repair inconclusive, MCF10A rereplic 13µM
CCOC(=O)N1CCN(S(=O)(=O)c2ccc(C(=O)Nc3nnc(CSC)o3)cc2)CC1	RORgamma inh 13µM, VP16 counter inconclusive
CC(C)CNC(=S)NC(=O)c1ccccc1Cl	RORgamma inh 5µM, ELG1 DNA repair inconclusive, VP16 counter 11µM
CN(C)C(=O)c1ccc(-c2n[nH]c(=O)c3ccccc23)cc1	ELG1 DNA repair inconclusive, MCF10A rereplic 0.82µM
CCCCn1c(SC(C)C(N)=O)nc2cc(C(=O)OC)ccc2c1=O (stereo unspecified)	RORgamma inh 14µM
NC(=S)c1cc2cc(Br)ccc2oc1=O	RORgamma inh inconclusive
O=C(Nc1ccc(Br)cc1)c1cc(-c2ccncc2)nc2ccccc12	SW480 rerep 16µM, ELG1 DNA repair inconclusive, MCF10A rereplic inconclusive (no result: RORgamma inh, VP16 counter)
CC(=O)Oc1cccc(N2C(=O)c3cccc4c([N+](=O)[O-])ccc(c34)C2=O)c1	SW480 rerep inconclusive, RORgamma inh 8.91µM, MCF10A rereplic 20.6µM, VP16 counter 5.62µM
OCC1(Cc2ccc(Cl)cc2)CCN(CCCc2ccccc2)CC1	SW480 rerep 18µM, MCF10A rereplic inconclusive
COCCNC(=O)Cn1cc(S(=O)(=O)N2CCN(c3ccccc3F)CC2)c2ccccc2c1=O	none
COCC1CCCCN1C(=O)C1CCN(c2nc(-c3ccccc3)nc3c2CCC3)CC1 (stereo unspecified)	ELG1 DNA repair inconclusive
CC(C)(C)c1ccc(-c2cn(-c3ccc(Br)cc3)c3[n+]2CCCS3)cc1	RORgamma inh 7.1µM, ELG1 DNA repair 4.1µM, MCF10A rereplic inconclusive, VP16 counter 7.9µM
CCOc1ccc(C(=O)Nc2ccc3[nH]ncc3c2)cc1	RORgamma inh inconclusive, ELG1 DNA repair inconclusive, VP16 counter inconclusive
O=C(Nc1ccc(F)c(Cl)c1)c1ccccc1NC(=O)C1CCCCC1C(=O)O (stereo unspecified)	none (no result: RORgamma inh, ELG1 DNA repair, VP16 counter)
O=C(Cc1cccc2ccccc12)Nc1ccc(OC(F)F)c(Cl)c1	RORgamma inh inconclusive, ELG1 DNA repair inconclusive
COc1nc2c(c(-c3cc(Br)cs3)c1C#N)Cc1ccccc1-2	MCF10A rereplic inconclusive
CC(=O)Nc1c(Br)cc2c(c1Br)C(=O)c1ccccc1-2	none (no result: RORgamma inh, ELG1 DNA repair, VP16 counter)
Cc1nc2ccc([N+](=O)[O-])cc2c(=O)n1Cc1ccc(Br)cc1	RORgamma inh inconclusive
O=C(O)Cn1c(-c2ccccn2)nc2ccccc21	ELG1 DNA repair inconclusive
Cc1ccc(C(=O)N/N=C/c2ccoc2)cc1C	RORgamma inh 13µM, ELG1 DNA repair inconclusive, VP16 counter inconclusive
Cc1ccccc1NC(=S)N(Cc1ccccn1)Cc1ccccc1Cl	SW480 rerep inconclusive, RORgamma inh 6.3µM, VP16 counter inconclusive
Cc1nnc(SC(C)C(=O)NC2CCCCC2C)s1 (stereo unspecified)	none (no result: RORgamma inh, VP16 counter)
CCOC(=O)c1sc2nc(C)nc(NCc3ccccc3)c2c1C	ELG1 DNA repair 23.1µM, MCF10A rereplic inconclusive
O=C(NC(=S)NCc1cccnc1)c1cc(Br)ccc1Cl	RORgamma inh 22.4µM, ELG1 DNA repair inconclusive, VP16 counter inconclusive
C=C1[C@@H]2CC[C@H](C2)C1(C)C	none (no result: ELG1 DNA repair)
COc1ccc(/C=C/C(=O)O)cc1COc1cccc(C)c1	none
Brc1ccc2ncnc(Nc3cccc4ccccc34)c2c1	none
COc1ccc2c(C(=O)NCCCCO)c(-c3ccc(S(C)(=O)=O)cc3)sc2c1	none (no result: RORgamma inh, VP16 counter)
Cc1ccc(-c2ccc(C3C4C=CCCC4(C)C(=O)N3Cc3ccccc3)c(F)c2)cc1 (stereo unspecified)	none (no result: SW480 rerep, ELG1 DNA repair, MCF10A rereplic)
COc1ccc(C(=O)NCCc2ccccc2F)cc1OC1CCN(C(C)=O)CC1	none
O=C(CCl)N(C1CCCC1)C1CCS(=O)(=O)C1 (stereo unspecified)	SW480 rerep 20.6µM, RORgamma inh inconclusive, ELG1 DNA repair inconclusive, MCF10A rereplic inconclusive, VP16 counter 15.8µM
Cc1cc(C)c2c(N)c(C(=O)N/N=C/c3cccs3)sc2n1	SW480 rerep inconclusive, ELG1 DNA repair inconclusive, MCF10A rereplic 18µM
Cc1ccc(C(=O)NNC(=O)c2cc3ccccc3cc2O)cc1	RORgamma inh 14µM, VP16 counter inconclusive
C/C(=N\NC(=O)C(c1ccccc1)c1ccccc1)c1ccc(O)cc1	none
COc1ccccc1CN1C[C@@H]2C[C@@H](c3ccc(C)c(C)c3)N3CCC[C@@]23C1=O	SW480 rerep 4.11µM, ELG1 DNA repair inconclusive
Cc1onc(-c2c(F)cccc2Cl)c1C(=O)Nc1nccs1	RORgamma inh 12.6µM, ELG1 DNA repair inconclusive, VP16 counter inconclusive
COc1ccc2nc(NC(=O)c3ccccc3-c3ccccc3C(=O)O)sc2c1	SW480 rerep inconclusive
O=C1CN(/N=C\c2ccc([N+](=O)[O-])o2)C(=O)N1	none (no result: SW480 rerep, ELG1 DNA repair, MCF10A rereplic)
CCCc1cc(=O)[nH]c(SCC(=O)N2CCCCCC2)n1	none (no result: RORgamma inh, VP16 counter)
COc1cc(C(=O)N2CCN(c3ccccn3)CC2)cc(OC)c1OC	none

Assay outcomes: PubChem, National Center for Advancing Translational Sciences (NCATS)
